# About 410 targets per protein were measured; listed, in parts, are those with the strongest signals and a random draw of the rest.
# B1: BC2L-A (Burkholderia cenocepacia), Q1BKJ8_BURCA (protein)
# chain: ADSQTSSNRAGEFSIPPNTDFRAIFFANAAEQQHIKLFIGDSQEPAAYHKLTTRDGPREATLNSGNGKIRFEVSVNGKPSATDARLAPINGKKSDGSPFTVNFGIVVSEDGHDSDYNDGIVVLQWPIG
# Legend:
# Assay in all cases: glycan array binding signal (z-score within array); higher = stronger binding
# Conditions in all cases: glycan notation: IUPAC condensed, linker removed
# Fuc(a1-2)Gal(b1-4)GlcNAc = target: Fuc(a1-2)Gal(b1-4)GlcNAc
# Procedure, shortened: (§1)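 Glycan array data were curated from 3228 arrays in the Consortium for Functional Glycomics database and kept only where the protein sequence was available. Glycan names were converted to IUPAC-condensed notation, and columns mapping to the same glycan were averaged. The binding signal is a within-array Z-score, averaged across arrays of the same protein sequence at different concentrations or buffers and across linkers. Negative Z-scores can be read as non-binding.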
# [1] = target: Fuc(a1-2)Gal(b1-4)GlcNAc(b1-3)Gal(b1-4)GlcNAc(b1-3)Gal(b1-4)GlcNAc
# Procedure, shortened: as §1
# Fuc(a1-2)Gal6S(b1-4)Glc = target: Fuc(a1-2)Gal6S(b1-4)Glc
# Procedure, shortened: as §1
# Fuc(a1-2)GlcNAc = target: Fuc(a1-2)GlcNAc
# Procedure, shortened: as §1
# [2] = target: Fuc(a1-2)[GalNAc(a1-3)]Gal(b1-4)GlcNAc(b1-2)Man(a1-3)[Fuc(a1-2)[GalNAc(a1-3)]Gal(b1-4)GlcNAc(b1-2)Man(a1-6)]Man(b1-4)GlcNAc(b1-4)GlcNAc
# Procedure, shortened: as §1
# [3] = target: Fuc(a1-2)[GalNAc(a1-3)]Gal(b1-4)GlcNAc(b1-3)Gal(b1-4)GlcNAc
# Procedure, shortened: as §1
# [4] = target: Fuc(a1-3)[Gal(b1-4)]GlcNAc
# Procedure, shortened: as §1
# [5] = target: Fuc(a1-3)[Gal(b1-4)]GlcNAc(b1-2)Man(a1-3)[Fuc(a1-3)[Gal(b1-4)]GlcNAc(b1-2)Man(a1-6)]Man(b1-4)GlcNAc(b1-4)[Fuc(a1-6)]GlcNAc
# Procedure, shortened: as §1
# [6] = target: Fuc(a1-3)[GalNAc(b1-4)]GlcNAc
# Procedure, shortened: as §1
# Gal(a1-3)Gal(b1-3)GlcNAc = target: Gal(a1-3)Gal(b1-3)GlcNAc
# Procedure, shortened: as §1
# Gal(b1-3)GlcNAc = target: Gal(b1-3)GlcNAc
# Procedure, shortened: as §1
# [7] = target: Gal(b1-3)GlcNAc(b1-3)Gal(b1-4)GlcNAc(b1-6)[Gal(b1-3)GlcNAc(b1-3)]Gal(b1-4)Glc
# Procedure, shortened: as §1
# [8] = target: Gal(b1-3)GlcNAc(b1-6)Gal(b1-4)GlcNAc
# Procedure, shortened: as §1
# [9] = target: Gal(b1-3)[Fuc(a1-4)]GlcNAc(b1-3)Gal(b1-4)[Fuc(a1-3)]GlcNAc
# Procedure, shortened: as §1
# [10] = target: Gal(b1-4)GlcNAc(b1-2)Man(a1-3)[Man(a1-6)]Man(b1-4)GlcNAc(b1-4)GlcNAc
# Procedure, shortened: as §1
# [11] = target: Gal(b1-4)GlcNAc(b1-2)Man(a1-6)Man(b1-4)GlcNAc(b1-4)GlcNAc
# Procedure, shortened: as §1
# [12] = target: Gal(b1-4)GlcNAc(b1-2)[Gal(b1-4)GlcNAc(b1-4)]Man(a1-3)[Gal(b1-4)GlcNAc(b1-2)Man(a1-6)]Man(b1-4)GlcNAc(b1-4)GlcNAc
# Procedure, shortened: as §1
# [13] = target: Gal(b1-4)GlcNAc(b1-2)[Gal(b1-4)GlcNAc(b1-4)]Man(a1-3)[GlcNAc(b1-4)][Gal(b1-4)GlcNAc(b1-2)[Gal(b1-4)GlcNAc(b1-6)]Man(a1-6)]Man(b1-4)GlcNAc(b1-4)GlcNAc
# Procedure, shortened: as §1
# Gal3S(b1-3)GlcNAc = target: Gal3S(b1-3)GlcNAc
# Procedure, shortened: as §1
# [14] = target: GlcNAc(a1-4)Gal(b1-4)GalNAc
# Procedure, shortened: as §1
# [15] = target: GlcNAc(b1-3)[GlcNAc(b1-6)]GlcNAc(b1-4)GlcNAc
# Procedure, shortened: as §1
# [16] = target: Man(a1-2)Man(a1-2)Man(a1-6)[Man(a1-3)]Man
# Procedure, shortened: as §1
# [17] = target: Man(a1-2)Man(a1-3)[Man(a1-2)Man(a1-6)]Man
# Procedure, shortened: as §1
# [18] = target: Man(a1-2)Man(a1-3)[Man(a1-2)Man(a1-6)]Man(a1-6)[Man(a1-2)Man(a1-2)Man(a1-3)]Man
# Procedure, shortened: as §1
# [19] = target: Man(a1-2)Man(a1-6)[Man(a1-3)]Man(a1-6)[Man(a1-2)Man(a1-2)Man(a1-3)]Man
# Procedure, shortened: as §1
# [20] = target: Man(a1-2)Man(a1-6)[Man(a1-3)]Man(a1-6)[Man(a1-2)Man(a1-2)Man(a1-3)]Man(b1-4)GlcNAc(b1-4)GlcNAc
# Procedure, shortened: as §1
# Man(a1-3)[Man(a1-6)]Man = target: Man(a1-3)[Man(a1-6)]Man
# Procedure, shortened: as §1
# [21] = target: Man(a1-3)[Man(a1-6)]Man(a1-6)[Man(a1-2)Man(a1-3)]Man(b1-4)GlcNAc(b1-4)GlcNAc
# Procedure, shortened: as §1
# [22] = target: Man(a1-3)[Man(a1-6)]Man(a1-6)[Man(a1-3)]Man(b1-4)GlcNAc(b1-4)GlcNAc
# Procedure, shortened: as §1
# [23] = target: Man(a1-3)[Man(a1-6)]Man(b1-4)GlcNAc(b1-4)GlcNAc
# Procedure, shortened: as §1
# [24] = target: Neu5Ac(a2-3)Gal(b1-3)GlcNAc(b1-3)Gal(b1-4)GlcNAc
# Procedure, shortened: as §1
# [25] = target: Neu5Ac(a2-3)Gal(b1-3)[Neu5Ac(a2-6)]GalNAc
# Procedure, shortened: as §1
# [26] = target: Neu5Ac(a2-3)Gal(b1-4)GlcNAc(b1-3)Gal
# Procedure, shortened: as §1
# [27] = target: Neu5Ac(a2-3)[GalNAc(b1-4)]Gal(b1-4)Glc
# Procedure, shortened: as §1
# [28] = target: Neu5Ac(a2-8)Neu5Ac(a2-8)Neu5Ac(a2-3)Gal(b1-4)Glc
# Procedure, shortened: as §1
# Neu5Gc(a2-6)GalNAc = target: Neu5Gc(a2-6)GalNAc
# Procedure, shortened: as §1
binder,measurement,setting,value
B1,glycan array binding signal (z-score),Fuc(a1-2)Gal(b1-4)GlcNAc,0.167
same,glycan array binding signal (z-score),[1],0.018
same,glycan array binding signal (z-score),Fuc(a1-2)Gal6S(b1-4)Glc,-0.176
same,glycan array binding signal (z-score),Fuc(a1-2)GlcNAc,-0.178
same,glycan array binding signal (z-score),[2],-0.165
same,glycan array binding signal (z-score),[3],-0.296
same,glycan array binding signal (z-score),[4],-0.285
same,glycan array binding signal (z-score),[5],-0.217
same,glycan array binding signal (z-score),[6],-0.263
same,glycan array binding signal (z-score),Gal(a1-3)Gal(b1-3)GlcNAc,-0.284
same,glycan array binding signal (z-score),Gal(b1-3)GlcNAc,-0.29
same,glycan array binding signal (z-score),[7],-0.22
same,glycan array binding signal (z-score),[8],-0.219
same,glycan array binding signal (z-score),[9],-0.086
same,glycan array binding signal (z-score),[10],2.13
same,glycan array binding signal (z-score),[11],-0.182
same,glycan array binding signal (z-score),[12],-0.144
same,glycan array binding signal (z-score),[13],-0.22
same,glycan array binding signal (z-score),Gal3S(b1-3)GlcNAc,0.002
same,glycan array binding signal (z-score),[14],-0.296
same,glycan array binding signal (z-score),[15],-0.249
same,glycan array binding signal (z-score),[16],4.07
same,glycan array binding signal (z-score),[17],2.25
same,glycan array binding signal (z-score),[18],4.82
same,glycan array binding signal (z-score),[19],4.09
same,glycan array binding signal (z-score),[20],5.06
same,glycan array binding signal (z-score),Man(a1-3)[Man(a1-6)]Man,5.28
same,glycan array binding signal (z-score),[21],5.49
same,glycan array binding signal (z-score),[22],4.38
same,glycan array binding signal (z-score),[23],4.23
same,glycan array binding signal (z-score),[24],-0.218
same,glycan array binding signal (z-score),[25],-0.083
same,glycan array binding signal (z-score),[26],-0.214
same,glycan array binding signal (z-score),[27],-0.295
same,glycan array binding signal (z-score),[28],-0.253
same,glycan array binding signal (z-score),Neu5Gc(a2-6)GalNAc,-0.29

# — the supplement of paper PMC8728848
